Test results published in PubChem BioAssay (NCATS).
Inconclusive results are not listed. A call without a number means that no potency is given here. A number with no mark means an inactive call. Active and inactive are the calls of the source. Unless noted, calls follow the shape of the full dose curve.

Experiments:
[1] = qHTS for Inhibitors of the Functional Ribonucleoprotein Complex (vRNP) of Lassa (LASV) Arenavirus: LASV Primary Screen - GLuc reporter signal (AID 1347082; calls by dose curve; tested in HEK293 reporter line; also: nearly all actives have a fitted effect of over 60% in size); details: LASV minigenome vRNP, Gaussia luciferase reporter; series mostly up to 57.5 µM
[2] = qHTS for Inhibitors of the Functional Ribonucleoprotein Complex (vRNP) of Lassa (LASV) Arenavirus: Viability assay - alamar blue signal for LASV Primary Screen (AID 1347083; calls by dose curve; tested in HEK293 reporter line; also: nearly all actives have a fitted effect of over 80% in size); details: cell viability, alamar blue fluorescence (LASV minigenome counter-screen); series mostly up to 57.5 µM
[3] = qHTS for Inhibitors of the Functional Ribonucleoprotein Complex (vRNP) of Lymphocytic Choriomeningitis Arenaviruses (LCMV): Viability assay - alamar blue signal for LCMV Primary Screen (AID 1347085; calls by dose curve; tested in HEK293 reporter line; also: nearly all actives have a fitted effect of over 80% in size); details: alamar blue viability counter-screen, LCMV vRNP screen cells; series mostly up to 57.5 µM
[4] = target: Nucleoprotein (Lymphocytic choriomeningitis virus (strain Armstrong)) (UniProt P09992); experiment: qHTS for Inhibitors of the Functional Ribonucleoprotein Complex (vRNP) of Lymphocytic Choriomeningitis Arenaviruses (LCMV): LCMV Primary Screen - GLuc reporter signal (AID 1347086); details: LCMV minigenome vRNP cell assay, Gaussia luciferase reporter; series mostly up to 57.5 µM; also: nearly all actives have a fitted effect of over 70% in size
Potency is read from the fitted curve at half-maximal effect.

Chain of Nucleoprotein (Lymphocytic choriomeningitis virus (strain Armstrong)) (P09992 whole entry, looked up): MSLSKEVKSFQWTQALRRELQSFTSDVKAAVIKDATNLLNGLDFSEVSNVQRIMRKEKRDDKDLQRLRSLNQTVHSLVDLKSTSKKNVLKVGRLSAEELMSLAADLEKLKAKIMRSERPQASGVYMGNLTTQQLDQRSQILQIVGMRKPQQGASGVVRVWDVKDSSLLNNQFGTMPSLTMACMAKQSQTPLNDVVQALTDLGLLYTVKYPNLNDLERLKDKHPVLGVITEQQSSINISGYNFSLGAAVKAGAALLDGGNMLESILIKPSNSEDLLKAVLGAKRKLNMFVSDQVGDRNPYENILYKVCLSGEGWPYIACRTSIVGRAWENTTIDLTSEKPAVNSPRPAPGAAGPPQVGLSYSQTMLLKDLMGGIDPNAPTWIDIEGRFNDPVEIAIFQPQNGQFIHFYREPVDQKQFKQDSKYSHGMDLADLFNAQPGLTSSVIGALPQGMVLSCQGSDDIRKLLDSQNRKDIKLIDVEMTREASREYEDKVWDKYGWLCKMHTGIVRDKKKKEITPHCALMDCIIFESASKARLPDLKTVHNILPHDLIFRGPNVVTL

| SMILES | Potency [1] | Potency [2] | Potency [3] | Potency [4] | activity change, negative = inhibition [1] | activity change, negative = reduced viability [2] | activity change, negative = lower viability [3] | activity change, negative = inhibition [4] |
| --- | --- | --- | --- | --- | --- | --- | --- | --- |
| CCCC(=O)OC | inactive | inactive | inactive | inactive | – | – | – | – |
| CC12CCC3C(CCC4CC(O)CCC43C)C1CC(O)C2 (stereo not given) | inactive | inactive | inactive | inactive | – | – | – | – |
| C=C/C(C)=C/C/C=C(\C)CCC=C(C)C | inactive | inactive | inactive | inactive | – | – | – | – |
| CC12CCC(C1)C(C)(C)C2O (stereo not given) | inactive | inactive | inactive | inactive | – | – | – | – |
| COc1cc2c(cc1O)C(Cc1ccc(O)cc1)[N+](C)(C)CC2 (stereo not given) | inactive | inactive | inactive | inactive | – | – | – | – |
| COC1=CC(=O)CC(C)C12Oc1cc(OC)cc(OC)c1C2=O (stereo not given) | inactive | inactive | inactive | inactive | – | – | – | – |
| Cc1ccnc(N)c1 | inactive | inactive | inactive | inactive | – | – | – | – |
| CC12CCC(=O)C=C1C(F)CC1C2C(O)CC2(C)C1CCC2(O)C(=O)CO (stereo not given) | inactive | inactive | inactive | inactive | – | – | – | – |
| O=c1ccc2cc3ccoc3c(O)c2o1 | inactive | inactive | inactive | inactive | – | – | – | – |
| CC1(C)C2CC[C@]3(C)C(CC=C4[C@@H]5C[C@@](C)(CO)[C@@H](O)C[C@]56C[C@@H](OC6=O)[C@]43C)[C@@]2(C)CC[C@@H]1O (stereo not given in full) | inactive | inactive | inactive | inactive | – | – | – | – |
| C=C/C(=C/C(=O)C[C@H](C)C[C@@H](C)CC[C@H](O)[C@H](C)C(=O)C[C@@H](O)[C@H](C)[C@@H](C)OC(=O)C[C@@H](O)C1=C(C)C(=O)OC1=O)CC | – | – | – | – | -47.1% [at 11.5 µM] | -113% [at 11.5 µM] | -114% [at 11.5 µM] | -83.6% [at 11.5 µM] |
| CCCCCC1CCCC(=O)O1 (stereo not given) | inactive | inactive | inactive | inactive | – | – | – | – |
| CC(C)CNC(=O)/C=C/C=C/CCCC/C=C/c1ccc2c(c1)OCO2 | inactive | inactive | inactive | inactive | – | – | – | – |
| O=C(O)[C@@H]1Cc2c([nH]c3ccccc23)C2CCC(=O)N21 (stereo not given in full) | inactive | inactive | inactive | inactive | – | – | – | – |
| CC/C=C\CCOC(C)=O | inactive | inactive | inactive | inactive | – | – | – | – |
| CCCCCCCCCCCCCC[C@@H](O)[C@@H](O)[C@@H](N)CO | inactive | inactive | inactive | inactive | – | – | – | – |
| C[C@@H]1CC[C@]2(C(=O)O[C@@H]3O[C@H](CO)[C@@H](O)[C@H](O)[C@H]3O)CC[C@]3(C)C(=CCC4[C@@]5(C)CC[C@H](O[C@@H]6OC[C@H](O)[C@H](O[C@@H]7O[C@H](CO)[C@@H](O)[C@H](O)[C@H]7O)[C@H]6O)C(C)(C)C5CC[C@]43C)C2[C@]1(C)O (stereo not given in full) | inactive | inactive | inactive | inactive | – | – | – | – |
| O=C(O)CCC[C@H](O)\C=C/C=C/C=C/[C@H](O)C/C=C\CCCCCO | – | – | – | – | 12% [at 0.757 µM] | 2.93% [at 0.757 µM] | -25.2% [at 0.757 µM] | -1.08% [at 0.757 µM] |
| C=CCNC1=C2C[C@@H](C)C[C@H](OC)[C@@H](O)[C@@H](C)C=C(C)[C@H](OC(N)=O)[C@@H](OC)C=CC=C(C)C(=O)NC(=CC1=O)C2=O | 8.63 µM (active) | 6.85 µM (active) | 15.3 µM (active) | 4.32 µM (active) | – | – | – | – |
| C[C@]12CCC(=O)C=C1CC[C@@H]1[C@H]2[C@@H](O)C[C@@]2(C)[C@H]1CC[C@]2(O)C(=O)CO | inactive | inactive | inactive | inactive | – | – | – | – |

| SMILES | Potency [1] | Potency [2] | Potency [3] | Potency [4] | activity change, negative = inhibition [1] | activity change, negative = reduced viability [2] | activity change, negative = lower viability [3] | activity change, negative = inhibition [4] |
| --- | --- | --- | --- | --- | --- | --- | --- | --- |
| O=c1oc(-c2ccc(O)c(O)c2)cc2cc(O)cc(O)c12 | inactive | inactive | inactive | inactive | – | – | – | – |
| C=C[C@@]1(C)CCC(/C(C)=C/C=C/C(C)(C)O)C[C@@H]1C(=C)C (stereo not given in full) | inactive | inactive | inactive | inactive | – | – | – | – |
| O=C1C=C(C2OC(CO)C(O)C2O)C(=O)N1 (stereo not given) | inactive | inactive | inactive | inactive | – | – | – | – |
| C=CC(O)CCCCC (stereo not given) | inactive | inactive | inactive | inactive | – | – | – | – |
| CC[C@H]1NC(=O)[C@@H](NC(=O)c2ncccc2O)[C@@H](C)OC(=O)[C@H](c2ccccc2)NC(=O)[C@@H]2CC(=O)CCN2C(=O)[C@H](Cc2ccccc2)N(C)C(=O)[C@@H]2CCCN2C1=O | inactive | inactive | inactive | inactive | – | – | – | – |
| Cn1cc(C=C2C(=O)Nc3cccnc32)c2ccccc21 | inactive | inactive | inactive | inactive | – | – | – | – |
| C[C@H]1CCC2[C@](C)(CO)[C@@H](O)CC[C@]2(C)[C@@]12CCC(CO)(CCO)O2 (stereo not given in full) | inactive | inactive | inactive | inactive | – | – | – | – |
| O=C(O)[C@H]1NC[C@H]2C[C@H]21 | inactive | inactive | inactive | inactive | – | – | – | – |
| COc1ccc(C(=O)OC2C[C@H]3CC[C@@H](C2)N3O)cc1OC (stereo not given in full) | inactive | inactive | inactive | inactive | – | – | – | – |
| NC1(Cc2ccc(Cl)cc2)CCN(c2ncnc3[nH]ccc23)CC1 | 9.68 µM (active) | 2.73 µM (active) | 7.69 µM (active) | 9.68 µM (active) | – | – | – | – |
| COc1c(-c2ccc(O)cc2)oc2cc(O)cc(O)c2c1=O | inactive | inactive | inactive | inactive | – | – | – | – |
| CC1=CC2OC3CC4OC(=O)C=CC=CC(C(C)O)OCC(O)C(C)CC(=O)OCC2(CC1O)C4(C)C31CO1 (stereo not given) | inactive | inactive | inactive | inactive | – | – | – | – |
| O=c1cc(-c2ccccc2)oc2cc(O)ccc12 | inactive | inactive | inactive | inactive | – | – | – | – |
| COc1cc2c(cc1O)[C@@H]1Cc3cc(O)c(OC)cc3[C@H](C2)N1C | inactive | inactive | inactive | inactive | – | – | – | – |
| COc1cc(CCC(C)=O)ccc1O | inactive | inactive | inactive | inactive | – | – | – | – |
| COc1c(C)c2c(c(O)c1CC=C(C)CCC(=O)O)C(=O)OC2 | 6.11 µM (active) | 3.85 µM (active) | 13.7 µM (active) | 7.69 µM (active) | – | – | – | – |
| COc1cc2c(c(OC)c1CC=C(C)C)C[C@H](c1ccc(O)cc1O)CO2 | inactive | inactive | inactive | inactive | – | – | – | – |
| C/C=C/c1ccc2oc(-c3ccc(O)cc3)c(C)c2c1 | inactive | inactive | inactive | inactive | – | – | – | – |
| CC(C)=CCOc1c2ccoc2c(OCC=C(C)C)c2oc(=O)ccc12 | inactive | inactive | inactive | inactive | – | – | – | – |
| CC(C)C(=O)COc1c2occc2cc2ccc(=O)oc12 | inactive | inactive | inactive | inactive | – | – | – | – |

| SMILES | Potency [1] | Potency [2] | Potency [3] | Potency [4] | activity change, negative = inhibition [1] | activity change, negative = reduced viability [2] | activity change, negative = lower viability [3] | activity change, negative = inhibition [4] |
| --- | --- | --- | --- | --- | --- | --- | --- | --- |
| COc1cccc(OC)c1C(=O)O | inactive | inactive | inactive | inactive | – | – | – | – |
| CC1OCCC1=O (stereo not given) | inactive | inactive | inactive | inactive | – | – | – | – |
| CCCCCCOC(=O)CCC | inactive | inactive | inactive | inactive | – | – | – | – |
| CCCCC/C=C\C[C@@H]1O[C@H]1C(O)/C=C\C/C=C\CCCC(=O)O (stereo not given in full) | – | – | – | – | 2.65% [at 0.757 µM] | 5.76% [at 0.757 µM] | 11% [at 0.757 µM] | 17.5% [at 0.757 µM] |
| CCN1CCC(n2cc(CNc3cc(Cl)c4ncc(C#N)c(Nc5ccc(F)c(Cl)c5)c4c3)nn2)CC1 | inactive | inactive | inactive | inactive | – | – | – | – |
| Nc1ncnc2c1ncn2[C@@H]1O[C@H](COP(=O)(O)OP(=O)(O)OC[C@H]2OC(O)[C@H](O)[C@@H]2O)[C@@H](O)[C@H]1O (stereo not given in full) | inactive | inactive | inactive | inactive | – | – | – | – |
| C=C(C)[C@@H](O)COc1c2ccoc2cc2oc(=O)ccc12 | inactive | inactive | inactive | inactive | – | – | – | – |
| COC(=O)c1cc(=O)cc(C(=O)OC)o1 | inactive | inactive | inactive | inactive | – | – | – | – |
| CC/C=C\CCOC(=O)CC | inactive | inactive | inactive | inactive | – | – | – | – |
| O=C(CCCO)CCCCCCCCC[C@H]1N[C@H](CO)[C@@H](O)[C@@H]1O | inactive | inactive | inactive | inactive | – | – | – | – |
| CCOC(=O)Cc1ccccc1 | inactive | inactive | inactive | inactive | – | – | – | – |
| COc1cc2c(cc1OC)C1Cc3ccc(OC)c(OC)c3C[N+]1([O-])CC2 (stereo not given) | inactive | inactive | inactive | inactive | – | – | – | – |
| N#CC(=Cc1ccc(O)c(O)c1)C(=O)NCc1ccccc1 | inactive | inactive | inactive | inactive | – | – | – | – |
| COc1cc2c(OC(C)=O)c3c(c(-c4ccc5c(c4)OCO5)c2cc1OC)C(=O)OC3 | inactive | inactive | inactive | inactive | – | – | – | – |
| COc1c2c(nc3occc13)C(CC=C(C)C)(OC)C(=O)C=C2 (stereo not given) | inactive | inactive | inactive | inactive | – | – | – | – |
| COc1cc2ccc(=O)oc2cc1O | inactive | inactive | inactive | inactive | – | – | – | – |
| COc1cc2c(cc1OC)[C@@H]1Cc3cc4c(cc3[C@H](C2)N1C)OCO4 | inactive | inactive | inactive | inactive | – | – | – | – |
| COc1cc(N2CCN(C)CC2)ccc1Nc1nc(N)c(C(=O)c2c(Cl)cccc2Cl)s1 | inactive | inactive | inactive | inactive | – | – | – | – |
| CCCCCCCCCCCCCCCCCCOS(=O)(=O)O | inactive | inactive | inactive | inactive | – | – | – | – |
| CCCC(C)C(O)CC (stereo not given) | inactive | inactive | inactive | inactive | – | – | – | – |
